Autofluor counter: counter-screen for toxin protease inhibitors: compound fluorescence; AID 624483; compound autofluorescence counterscreen, microsphere flow cytometry; active compounds read high; 360,000 tested, 3.1% active; fluorescence intensity (test concentration not listed); in the data active = fluorescence intensity above about 16000; inconclusive = no clear call, values can overlap the other calls
Anthrax LF prot: blocks Bacillus anthracis lethal factor protease; P15917; multiplex microsphere protease cleavage assay, LF; inhibition, % at 10 µM; 360,000 tested, 0.12% active; note: plate controls were buffer without enzyme for full effect and enzyme alone for no effect
BJeLR viability: kills HRASV12-expressing BJeLR cells; BJeLR (HRASV12) viability, CellTiter-Glo ATP luminescence, 48 h; inhibition, % (concentration not given with the values); 300,000 tested, 0.17% active; in the data active = inhibition above about 50%; inconclusive = no clear call, values can overlap the other calls
BoNT-F LC inh: BoNT F light chain protease inhibition; inhibition, % at 10 µM; Multiplex microsphere protease cleavage assay, flow cytometry; 360,000 tested, 0.22% active; in the data active = inhibition above about 35%, passing the limit was not always enough; inconclusive = no clear call, values can overlap the other calls; note: plate controls were buffer without enzyme for full effect and enzyme alone for no effect
BoNT A protease: inhibitors of Botulinum neurotoxin A light chain protease | 360,000 tested, 0.17% active | inhibition, % at 10 µM | multiplex microsphere protease substrate cleavage, flow cytometry; note: plate controls were buffer without enzyme for full effect and enzyme alone for no effect
Starred values were filed as active, the others as inactive; ? = inconclusive; / = not tested or not shown. Compounds with a hit are over-represented: about 3.5% of the library has one in this group of screens. Cut-off read from the data, not from the text of the source, unless noted: active = inhibition above about 30%; inconclusive = no clear call, values can overlap the other calls; inactive = below that.

SMILES	Autofluor counter	Anthrax LF prot	BJeLR viability	BoNT-F LC inh	BoNT A protease
CCCCOc1ccc(S(=O)(=O)Nc2ccc(NC(C)=O)cc2)cc1	21764*	-2	0	0	1
CCCCCCSc1ccc([C@@H]2[C@H]3C(=O)N(CC)C(=O)[C@H]3[C@]3(C(=O)OC)CCCN23)cc1	5108	-7	/	1	-1
COCCn1c(SCC#N)nnc1-c1ccccc1	10341	-2	-3	-6	0
Cc1ccc(-c2n[nH]c(=O)c3ccccc23)cc1S(=O)(=O)NCCN1CCOCC1	3844	1	-6	9	0
N#Cc1ccccc1C[C@H](N)C(=O)NC[C@H]1O[C@@H](n2cnc3c(N)ncnc32)[C@H](O)[C@@H]1O	6102	-3	/	-3	0
CCOC(=O)C1CCCN(C(=O)c2cn(CC)c3ccc(S(=O)(=O)N4CCCC4)cc3c2=O)C1 (configuration not stated)	16154*	-4	/	-2	1
CCOC(=O)CN1C(=O)C2(OCCCO2)c2ccccc21	10049	-1	1	2	0
CCC(=O)Nc1nc(C)c(Oc2ccccc2)c(=O)[nH]1	2361	0	-1	-2	0
Clc1cccc(Oc2ncc(CN3CCOCC3)s2)c1	21630*	1	4	4	2
Cc1ccccc1NC(=O)c1ccc(CSc2ncccn2)cc1	16598*	-2	10	0	0
CC1CCCN(c2c([N+](=O)[O-])c(=O)oc3ccccc23)C1 (configuration not stated)	23803*	-2	1	1	?
Cc1cc(/C=N/n2cnnc2)c(C)n1-c1ccccc1	2943	0	0	10	0
O=C1CC(NCc2ccccc2F)C(=O)N1c1ccccc1 (configuration not stated)	16529*	-2	14	-2	-1
CC(C)C[C@H](NS(=O)(=O)c1ccc(Br)cc1)C(=O)O	22565*	-2	-8	1	3
O=S(=O)(NCc1ccccc1)c1ccc(Cl)cc1	3948	1	3	13	0
CCN(CC)c1ccc(/C=C2\C(=O)c3ccc(C(=O)O)cc3C2=O)cc1	9698	37*	/	64*	14
CCCc1cc(=O)[nH]c(SCC(=O)N2CCCc3ccccc32)n1	4519	-2	31	0	-2
O=C(O)CCC(CNS(=O)(=O)c1ccccc1)C(F)(F)F (configuration not stated)	4431	-5	-12	-7	0
CCCc1[nH]nc2c1C(c1cc(OC)cc(OC)c1)C(C#N)=C(N)O2 (configuration not stated)	8833	3	3	-7	0
Cc1ncoc1C(=O)Nc1ccc2c(c1)OCCO2	18125*	-5	12	6	6
CCC(C)Sc1cc(-c2nc3cc(C)ccn3c2NC2CCCCC2)ccc1OC (configuration not stated)	23753*	-12	/	2	-4
O=C(CCCN1C(=O)C2CC=CCC2C1=O)Nc1ccccc1F (configuration not stated)	6123	-1	7	7	0
Cc1nnc(SCCOC(N)=O)n1C	20927*	1	6	8	9
COC(=O)c1ccc(COc2cccc(C)c2C)cc1	3428	2	5	0	-1
CNC(=O)COc1ccc(S(=O)(=O)Nc2ccc(C)cc2)cc1	4120	-2	-3	3	-1
SMILES	Autofluor counter	Anthrax LF prot	BJeLR viability	BoNT-F LC inh	BoNT A protease
COc1ccc(NC(=O)Nc2cc(C)ccc2OC(F)F)c(OC)c1	22223*	-6	-23	1	2
O=c1[nH]c2cc3ccccc3cc2nc1-c1nnnn1C1CCCC1	5438	5	/	-1	3
C=CCn1c(C)cc(C(=O)Cn2c(C(C)O)nc3ccccc32)c1C (configuration not stated)	3201	-5	2	-2	0
CCc1ccc(C(=O)CSc2n[nH]c(C)n2)cc1	21979*	-3	3	-2	-1
Cc1ccsc1C(=O)Nc1ccc2c(c1)OCCO2	2172	-1	4	-2	0
NC1=Nc2ccccc2Oc2ccccc21	16347*	-8	15	-1	?
Brc1ccc(-c2nnc3c4ccccc4nc(N4CCOCC4)n23)cc1	5395	?	7	14	?
CC(Sc1ccccn1)C(=O)Nc1ccccc1 (configuration not stated)	20487*	-4	0	0	0
CC1Cc2cc(/C(O)=C3/C(=O)C(=O)N(CCCn4ccnc4)C3c3ccc(Br)cc3)ccc2O1 (configuration not stated)	5782	-1	-7	5	0
CCCNS(=O)(=O)c1ccc(NC(=O)Cc2cccs2)cc1	2506	-4	1	?	0
Nc1nnnn1/N=C/c1ccccn1	21208*	-7	7	9	5
CCN(C(=O)CSc1nc2nc(C)cc(C)n2n1)c1cccc(C)c1	16126*	-2	-6	2	1
COc1ccc(/C=C/C(=O)NCc2c(C)nn(C)c2C)cc1COc1ccc(Br)cc1	8036	-3	-14	20	3
Cc1ccsc1C(=O)Nc1ccccc1N1CCOCC1	18871*	-5	0	4	4
CC(C)(C)c1nnc(NC(=O)C2CCN(c3ncccn3)CC2)s1	21096*	1	-6	-3	-3
CCCCc1cc(=O)oc2c(C)c(OCC(=O)NCC3CCC(C(=O)O)CC3)ccc12 (configuration not stated)	5232	-4	3	4	0
CC(C)=CC(=O)NCc1c(Cl)cccc1-n1cccc1	24294*	-1	-7	-4	-2
COC(=O)C1=C(C)NC2=C(C(=O)CCC2)C1c1cccc(C)n1 (configuration not stated)	10380	0	1	-8	-2
Cc1cc(N2CCOCC2)cc(C)[n+]1[O-]	16435*	-4	/	0	-1
O=C(c1cccc(-c2ccccc2)c1)N1CC[C@@H](N2CCC(O)CC2)[C@H](O)C1	19128*	8	-1	11	-1
O=C(COC(=O)[C@H](Cc1c[nH]c2ccccc12)NC(=O)c1ccc(Cl)cc1)Nc1ccc2c(c1)OCO2	21349*	-3	2	2	3
CC1=NN(c2ccc(Cl)cc2)C(=O)C1	2606	0	2	0	-1
CCOC(=O)Cn1c(C)nc2ccccc21	4886	1	-6	-14	0
Nc1nc(CN2CCN(c3ccccn3)CC2)nc(Nc2ccc(F)cc2)n1	16591*	-2	15	-1	0

Screening data from PubChem.
